# Laboratory results published in article PMC7862700, “An all-to-all approach to the identification of sequence-specific readers for epigenetic DNA modifications on cytosine”.
# What was measured:
# Assay in all cases: DAPPL (digital affinity profiling via proximity ligation, sequencing); 10 mM Tris-HCl pH 7.5, 50 mM NaCl, 1 mM DTT, 4% glycerol, room temperature, 30 min; GST-TFs on glutathione beads, 16-mer random dsDNA library, 0.1% formaldehyde crosslink after washing; high values mean tight binding
# [1] = molecular target: T1, FLI1 (Homo sapiens, UniProt Q01543 1-452); conditions: protein: recombinant; tags: N-terminal GST; dsDNA, one strand shown
# T1 sequence: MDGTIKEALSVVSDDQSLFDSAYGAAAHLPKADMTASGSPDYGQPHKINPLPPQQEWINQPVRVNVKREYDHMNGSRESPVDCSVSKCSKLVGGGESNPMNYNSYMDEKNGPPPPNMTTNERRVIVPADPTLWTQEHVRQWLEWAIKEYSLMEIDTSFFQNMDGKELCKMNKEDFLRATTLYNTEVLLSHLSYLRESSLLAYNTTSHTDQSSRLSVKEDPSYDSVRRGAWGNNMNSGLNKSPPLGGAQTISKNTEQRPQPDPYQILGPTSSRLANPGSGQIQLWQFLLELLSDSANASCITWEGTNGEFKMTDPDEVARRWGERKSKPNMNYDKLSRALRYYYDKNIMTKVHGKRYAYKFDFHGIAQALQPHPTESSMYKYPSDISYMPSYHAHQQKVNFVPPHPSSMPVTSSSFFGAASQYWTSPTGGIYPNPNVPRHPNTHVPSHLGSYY
# How it was run: (§1)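 Pools of DNA-barcoded human transcription factors, expressed in yeast as GST fusions on glutathione beads and combined with a tag-only sample, were incubated with 200 nmole of a 16-mer random double-stranded DNA library. Incubation took 30 min at room temperature in Tris/NaCl/DTT/glycerol buffer and was followed by washing, 0.1% formaldehyde crosslinking, proximity ligation (BsaI/T4 ligase, 1 h, 37 °C), PCR amplification and sequencing on an Illumina NextSeq500. Binding signal is the ratio of a hexamer's read frequency for a factor to its frequency for the tag-only sample.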
# [2] = molecular target: T2, ELK1 (Homo sapiens, UniProt P19419 1-428); conditions: protein: recombinant; tags: N-terminal GST; dsDNA, one strand shown
# T2 sequence: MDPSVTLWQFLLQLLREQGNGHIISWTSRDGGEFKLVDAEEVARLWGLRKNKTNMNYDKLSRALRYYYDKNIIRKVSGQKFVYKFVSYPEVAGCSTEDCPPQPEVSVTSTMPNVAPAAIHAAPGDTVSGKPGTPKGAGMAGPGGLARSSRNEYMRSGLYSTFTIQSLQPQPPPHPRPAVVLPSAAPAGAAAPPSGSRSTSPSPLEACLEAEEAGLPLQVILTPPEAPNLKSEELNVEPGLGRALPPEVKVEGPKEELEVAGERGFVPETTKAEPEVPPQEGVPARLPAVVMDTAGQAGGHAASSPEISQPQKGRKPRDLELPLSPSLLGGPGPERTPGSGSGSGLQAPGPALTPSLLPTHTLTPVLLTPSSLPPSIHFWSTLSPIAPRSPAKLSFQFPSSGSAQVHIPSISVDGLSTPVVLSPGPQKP
# How it was run: as §1
# [3] = molecular target: T3, GABPA (Homo sapiens, UniProt Q06546 1-454); conditions: protein: recombinant; tags: N-terminal GST; dsDNA, one strand shown
# T3 sequence: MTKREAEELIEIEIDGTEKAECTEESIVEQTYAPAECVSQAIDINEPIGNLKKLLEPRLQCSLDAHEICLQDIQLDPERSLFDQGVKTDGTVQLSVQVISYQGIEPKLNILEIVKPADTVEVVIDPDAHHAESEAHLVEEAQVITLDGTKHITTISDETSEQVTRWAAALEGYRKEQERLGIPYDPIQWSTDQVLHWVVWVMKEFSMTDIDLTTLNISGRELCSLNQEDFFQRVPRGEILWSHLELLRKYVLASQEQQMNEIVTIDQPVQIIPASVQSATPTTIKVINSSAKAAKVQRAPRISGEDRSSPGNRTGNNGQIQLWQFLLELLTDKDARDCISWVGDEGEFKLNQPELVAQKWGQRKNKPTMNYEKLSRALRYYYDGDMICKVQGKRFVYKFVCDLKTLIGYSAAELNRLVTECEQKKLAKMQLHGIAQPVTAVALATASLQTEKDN
# How it was run: as §1
# [4] = molecular target: T4, ERG (Homo sapiens, UniProt P11308 1-479); conditions: protein: recombinant; tags: N-terminal GST; dsDNA, one strand shown
# T4 sequence: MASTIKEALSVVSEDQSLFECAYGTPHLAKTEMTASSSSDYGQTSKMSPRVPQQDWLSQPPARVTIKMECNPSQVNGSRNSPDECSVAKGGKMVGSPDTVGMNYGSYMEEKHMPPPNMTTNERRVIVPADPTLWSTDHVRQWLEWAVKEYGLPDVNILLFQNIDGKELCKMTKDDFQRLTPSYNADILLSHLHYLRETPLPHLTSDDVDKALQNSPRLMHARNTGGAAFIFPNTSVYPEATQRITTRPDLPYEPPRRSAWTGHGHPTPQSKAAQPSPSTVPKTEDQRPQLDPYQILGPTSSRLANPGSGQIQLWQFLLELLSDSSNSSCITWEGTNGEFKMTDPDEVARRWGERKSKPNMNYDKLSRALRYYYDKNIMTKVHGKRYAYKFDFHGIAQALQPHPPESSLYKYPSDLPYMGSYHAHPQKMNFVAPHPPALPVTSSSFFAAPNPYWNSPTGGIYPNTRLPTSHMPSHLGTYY
# How it was run: as §1
# [5] = molecular target: ELF1 (Homo sapiens, UniProt P32519 1-619); conditions: protein: recombinant; tags: N-terminal GST; dsDNA, one strand shown
# How it was run: as §1
# [6] = molecular target: T5, EHF (Homo sapiens, UniProt Q9NZC4 1-300); conditions: protein: recombinant; tags: N-terminal GST; dsDNA, one strand shown
# T5 sequence: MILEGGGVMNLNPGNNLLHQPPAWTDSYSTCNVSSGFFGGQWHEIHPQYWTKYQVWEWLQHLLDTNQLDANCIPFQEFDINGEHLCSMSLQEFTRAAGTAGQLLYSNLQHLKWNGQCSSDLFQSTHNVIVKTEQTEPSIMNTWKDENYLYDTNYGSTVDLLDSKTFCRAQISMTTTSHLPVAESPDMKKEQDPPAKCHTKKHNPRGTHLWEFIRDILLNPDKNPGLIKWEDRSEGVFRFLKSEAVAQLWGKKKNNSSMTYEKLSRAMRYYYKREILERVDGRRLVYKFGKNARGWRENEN
# How it was run: as §1
# [7] = molecular target: SPI1 (Homo sapiens, UniProt P17947 1-270); conditions: protein: recombinant; tags: N-terminal GST; dsDNA, one strand shown
# How it was run: as §1
# [8] = molecular target: SPIB (Homo sapiens, UniProt Q01892 1-262); conditions: protein: recombinant; tags: N-terminal GST; dsDNA, one strand shown
# How it was run: as §1
# [9] = molecular target: T6, ELK3 (Homo sapiens, UniProt P41970 1-407); conditions: protein: recombinant; tags: N-terminal GST; dsDNA, one strand shown
# T6 sequence: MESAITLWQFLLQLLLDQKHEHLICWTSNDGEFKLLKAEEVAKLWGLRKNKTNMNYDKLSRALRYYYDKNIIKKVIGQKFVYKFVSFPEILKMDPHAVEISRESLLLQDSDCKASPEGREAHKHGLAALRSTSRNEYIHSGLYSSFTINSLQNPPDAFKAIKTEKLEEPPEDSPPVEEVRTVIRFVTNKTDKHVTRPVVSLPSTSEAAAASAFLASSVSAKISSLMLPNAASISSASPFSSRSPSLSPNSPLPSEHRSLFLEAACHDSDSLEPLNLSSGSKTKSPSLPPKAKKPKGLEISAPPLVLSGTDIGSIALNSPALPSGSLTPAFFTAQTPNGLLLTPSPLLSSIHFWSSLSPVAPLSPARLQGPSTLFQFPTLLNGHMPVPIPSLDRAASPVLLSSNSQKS
# How it was run: as §1
# [10] = molecular target: T7, FEV (Homo sapiens, UniProt Q99581 1-238); conditions: protein: recombinant; tags: N-terminal GST; dsDNA, one strand shown
# T7 sequence: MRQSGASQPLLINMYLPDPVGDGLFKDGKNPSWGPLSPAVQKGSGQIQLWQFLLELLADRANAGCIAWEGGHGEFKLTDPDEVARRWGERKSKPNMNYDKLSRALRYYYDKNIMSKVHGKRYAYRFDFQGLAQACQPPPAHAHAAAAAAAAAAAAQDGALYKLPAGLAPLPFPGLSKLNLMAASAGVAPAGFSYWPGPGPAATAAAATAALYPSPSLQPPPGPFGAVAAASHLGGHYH
# How it was run: as §1
# [11] = molecular target: ETV5 (Homo sapiens, UniProt P41161 1-510); conditions: protein: recombinant; tags: N-terminal GST; dsDNA, one strand shown
# How it was run: as §1
# [12] = molecular target: HSF1 (Homo sapiens, UniProt Q00613 1-529); conditions: protein: recombinant; tags: N-terminal GST; chain copies: 3; dsDNA, one strand shown
# How it was run: as §1
# [13] = molecular target: T8, SPIC (Homo sapiens, UniProt Q8N5J4 1-248); conditions: protein: recombinant; tags: N-terminal GST; dsDNA, one strand shown
# T8 sequence: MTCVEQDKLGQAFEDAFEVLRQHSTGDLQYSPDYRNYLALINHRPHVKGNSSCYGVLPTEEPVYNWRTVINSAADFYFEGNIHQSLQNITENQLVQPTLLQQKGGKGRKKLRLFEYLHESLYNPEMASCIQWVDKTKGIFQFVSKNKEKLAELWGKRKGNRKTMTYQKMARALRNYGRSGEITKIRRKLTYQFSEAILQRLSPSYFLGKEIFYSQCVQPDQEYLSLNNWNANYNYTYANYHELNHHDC
# How it was run: as §1
# [14] = molecular target: ELF4 (Homo sapiens, UniProt Q99607 1-663); conditions: protein: recombinant; tags: N-terminal GST; dsDNA, one strand shown
# How it was run: as §1
# [15] = molecular target: T9, ELK4 (Homo sapiens, UniProt P28324-2 1-405); conditions: protein: recombinant; tags: N-terminal GST; dsDNA, one strand shown
# T9 sequence: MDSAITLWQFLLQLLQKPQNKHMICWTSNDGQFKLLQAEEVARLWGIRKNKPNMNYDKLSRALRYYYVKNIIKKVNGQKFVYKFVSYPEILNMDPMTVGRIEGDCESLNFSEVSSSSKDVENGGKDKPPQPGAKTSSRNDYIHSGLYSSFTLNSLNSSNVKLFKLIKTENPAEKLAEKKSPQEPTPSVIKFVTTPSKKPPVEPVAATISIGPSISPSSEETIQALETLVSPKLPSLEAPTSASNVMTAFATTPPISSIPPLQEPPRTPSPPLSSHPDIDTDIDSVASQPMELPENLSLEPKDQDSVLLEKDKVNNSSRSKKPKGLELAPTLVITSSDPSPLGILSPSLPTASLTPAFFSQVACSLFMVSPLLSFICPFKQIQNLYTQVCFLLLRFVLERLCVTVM
# How it was run: as §1
# [16] = molecular target: T10, ETV2 (Homo sapiens, UniProt O00321 1-342); conditions: protein: recombinant; tags: N-terminal GST; dsDNA, one strand shown
# T10 sequence: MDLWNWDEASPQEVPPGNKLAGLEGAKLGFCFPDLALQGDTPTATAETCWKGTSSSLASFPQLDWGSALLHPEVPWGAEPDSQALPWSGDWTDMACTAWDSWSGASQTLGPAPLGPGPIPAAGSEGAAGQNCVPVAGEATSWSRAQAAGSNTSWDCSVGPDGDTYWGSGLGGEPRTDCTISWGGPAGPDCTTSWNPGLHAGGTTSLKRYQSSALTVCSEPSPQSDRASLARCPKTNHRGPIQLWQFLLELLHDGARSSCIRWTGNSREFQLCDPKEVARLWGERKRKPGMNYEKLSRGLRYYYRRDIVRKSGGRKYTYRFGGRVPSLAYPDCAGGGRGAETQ
# How it was run: as §1
# [17] = molecular target: T11, ELF3 (Homo sapiens, UniProt P78545 1-371); conditions: protein: recombinant; tags: N-terminal GST; dsDNA, one strand shown
# T11 sequence: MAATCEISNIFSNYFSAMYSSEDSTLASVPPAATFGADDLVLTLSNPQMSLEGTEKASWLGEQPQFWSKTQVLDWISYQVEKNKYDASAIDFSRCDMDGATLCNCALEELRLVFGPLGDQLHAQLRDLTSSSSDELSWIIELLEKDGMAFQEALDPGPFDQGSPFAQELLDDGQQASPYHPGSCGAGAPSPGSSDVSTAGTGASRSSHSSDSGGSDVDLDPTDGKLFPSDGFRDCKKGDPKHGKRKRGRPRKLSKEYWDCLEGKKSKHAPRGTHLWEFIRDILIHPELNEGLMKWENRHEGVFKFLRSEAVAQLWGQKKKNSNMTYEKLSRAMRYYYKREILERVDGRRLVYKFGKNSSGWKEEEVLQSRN
# How it was run: as §1
# [18] = molecular target: CRX (Homo sapiens, UniProt O43186 1-299); conditions: protein: recombinant; tags: N-terminal GST; dsDNA, one strand shown
# How it was run: as §1
# [19] = molecular target: ETV1 (Homo sapiens, UniProt P50549 1-477); conditions: protein: recombinant; tags: N-terminal GST; dsDNA, one strand shown
# How it was run: as §1
# Chain of ETV5 (P41161 whole entry): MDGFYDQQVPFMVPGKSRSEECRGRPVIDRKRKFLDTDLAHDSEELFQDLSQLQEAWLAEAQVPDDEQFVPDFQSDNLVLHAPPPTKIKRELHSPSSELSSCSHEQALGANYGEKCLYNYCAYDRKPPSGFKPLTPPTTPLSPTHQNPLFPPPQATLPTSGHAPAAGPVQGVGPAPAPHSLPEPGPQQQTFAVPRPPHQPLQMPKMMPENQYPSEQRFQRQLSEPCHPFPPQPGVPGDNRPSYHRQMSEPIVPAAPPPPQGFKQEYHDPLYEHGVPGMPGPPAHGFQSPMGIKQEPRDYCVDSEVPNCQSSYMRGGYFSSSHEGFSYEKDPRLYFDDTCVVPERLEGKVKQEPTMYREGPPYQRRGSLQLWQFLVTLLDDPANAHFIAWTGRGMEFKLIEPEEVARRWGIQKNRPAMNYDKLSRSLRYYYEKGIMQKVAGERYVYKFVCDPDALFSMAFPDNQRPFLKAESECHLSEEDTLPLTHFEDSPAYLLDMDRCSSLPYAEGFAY
# Chain of SPIB (Q01892 whole entry): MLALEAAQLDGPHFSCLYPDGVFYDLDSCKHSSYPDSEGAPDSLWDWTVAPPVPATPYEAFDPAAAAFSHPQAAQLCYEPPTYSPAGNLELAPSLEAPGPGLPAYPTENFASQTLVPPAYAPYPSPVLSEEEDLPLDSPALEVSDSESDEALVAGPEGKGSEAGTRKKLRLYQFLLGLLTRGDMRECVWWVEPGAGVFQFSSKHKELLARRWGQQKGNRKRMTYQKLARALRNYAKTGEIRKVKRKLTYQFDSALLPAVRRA
# Chain of HSF1 (Q00613 whole entry): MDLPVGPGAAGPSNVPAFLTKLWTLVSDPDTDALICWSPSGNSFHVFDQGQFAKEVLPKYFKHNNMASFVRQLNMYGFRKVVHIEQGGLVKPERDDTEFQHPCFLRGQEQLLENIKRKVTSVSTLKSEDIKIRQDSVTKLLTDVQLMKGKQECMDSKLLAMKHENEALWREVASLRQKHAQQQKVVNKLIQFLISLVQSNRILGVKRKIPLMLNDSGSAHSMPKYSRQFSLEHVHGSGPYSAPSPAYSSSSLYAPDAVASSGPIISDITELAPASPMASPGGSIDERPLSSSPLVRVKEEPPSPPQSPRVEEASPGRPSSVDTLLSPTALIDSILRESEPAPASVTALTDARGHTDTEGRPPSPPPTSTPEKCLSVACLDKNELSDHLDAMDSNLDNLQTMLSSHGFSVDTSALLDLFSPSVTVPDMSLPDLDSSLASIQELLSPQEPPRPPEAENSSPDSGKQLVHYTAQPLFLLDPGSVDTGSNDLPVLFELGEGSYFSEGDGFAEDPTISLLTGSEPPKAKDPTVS
# Chain of CRX (O43186 whole entry): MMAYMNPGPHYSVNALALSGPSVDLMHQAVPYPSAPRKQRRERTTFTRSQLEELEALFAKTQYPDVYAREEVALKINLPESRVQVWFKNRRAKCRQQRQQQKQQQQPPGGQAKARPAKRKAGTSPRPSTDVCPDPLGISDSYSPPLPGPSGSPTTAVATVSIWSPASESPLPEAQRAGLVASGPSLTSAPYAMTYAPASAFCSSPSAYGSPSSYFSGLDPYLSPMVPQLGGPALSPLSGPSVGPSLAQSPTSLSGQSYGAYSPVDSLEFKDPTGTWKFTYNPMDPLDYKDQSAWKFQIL
# Chain of ELF1 (P32519 whole entry): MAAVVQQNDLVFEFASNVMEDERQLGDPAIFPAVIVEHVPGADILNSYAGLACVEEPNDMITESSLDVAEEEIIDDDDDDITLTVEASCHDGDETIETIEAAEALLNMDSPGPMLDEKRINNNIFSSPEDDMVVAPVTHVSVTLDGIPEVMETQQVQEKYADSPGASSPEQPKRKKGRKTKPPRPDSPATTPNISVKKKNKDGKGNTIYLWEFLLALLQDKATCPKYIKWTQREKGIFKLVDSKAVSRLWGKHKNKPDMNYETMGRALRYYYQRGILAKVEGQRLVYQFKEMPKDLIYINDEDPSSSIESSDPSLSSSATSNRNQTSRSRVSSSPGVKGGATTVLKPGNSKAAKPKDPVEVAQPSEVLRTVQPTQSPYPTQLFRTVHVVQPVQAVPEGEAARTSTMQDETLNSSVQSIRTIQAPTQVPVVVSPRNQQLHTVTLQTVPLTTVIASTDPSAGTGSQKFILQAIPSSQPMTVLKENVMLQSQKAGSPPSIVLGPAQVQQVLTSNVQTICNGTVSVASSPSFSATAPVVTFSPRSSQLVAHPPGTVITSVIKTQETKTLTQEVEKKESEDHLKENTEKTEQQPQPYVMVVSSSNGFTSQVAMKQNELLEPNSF
# Chain of ELF4 (Q99607 whole entry): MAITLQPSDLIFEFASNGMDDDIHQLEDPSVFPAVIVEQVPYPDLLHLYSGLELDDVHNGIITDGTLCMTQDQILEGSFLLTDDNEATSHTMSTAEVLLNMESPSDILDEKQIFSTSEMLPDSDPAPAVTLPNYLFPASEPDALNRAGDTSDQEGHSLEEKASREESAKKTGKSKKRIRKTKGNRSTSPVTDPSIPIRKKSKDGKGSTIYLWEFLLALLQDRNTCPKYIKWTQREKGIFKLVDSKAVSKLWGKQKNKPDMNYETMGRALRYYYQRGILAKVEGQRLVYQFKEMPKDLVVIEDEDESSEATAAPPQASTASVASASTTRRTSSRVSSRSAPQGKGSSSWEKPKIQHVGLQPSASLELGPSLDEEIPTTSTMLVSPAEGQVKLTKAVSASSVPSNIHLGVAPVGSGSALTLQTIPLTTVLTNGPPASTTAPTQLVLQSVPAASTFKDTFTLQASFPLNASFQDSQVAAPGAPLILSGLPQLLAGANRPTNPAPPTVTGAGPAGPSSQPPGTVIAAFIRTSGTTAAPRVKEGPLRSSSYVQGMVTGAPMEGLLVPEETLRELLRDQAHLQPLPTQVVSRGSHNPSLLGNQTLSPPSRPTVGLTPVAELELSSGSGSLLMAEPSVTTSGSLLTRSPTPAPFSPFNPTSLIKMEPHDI
# Chain of ETV1 (P50549 whole entry): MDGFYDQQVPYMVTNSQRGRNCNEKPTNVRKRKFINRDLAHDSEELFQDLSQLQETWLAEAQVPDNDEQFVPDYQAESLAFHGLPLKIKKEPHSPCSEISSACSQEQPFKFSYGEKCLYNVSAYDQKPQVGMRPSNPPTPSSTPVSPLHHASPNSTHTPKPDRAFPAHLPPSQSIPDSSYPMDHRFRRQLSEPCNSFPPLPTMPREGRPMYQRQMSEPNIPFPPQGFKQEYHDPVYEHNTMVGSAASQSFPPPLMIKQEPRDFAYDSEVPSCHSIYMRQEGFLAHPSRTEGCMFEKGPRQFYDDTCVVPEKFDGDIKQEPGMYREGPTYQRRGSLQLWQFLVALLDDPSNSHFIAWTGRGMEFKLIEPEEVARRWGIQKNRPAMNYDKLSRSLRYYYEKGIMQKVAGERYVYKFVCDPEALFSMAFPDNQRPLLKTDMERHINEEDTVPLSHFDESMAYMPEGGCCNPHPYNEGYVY
sequence,measurement,setting,value
ACACTT,binding signal,[1],"1.63 fold enrichment (6-mer frequency, TF over GST control)"
same,binding signal,[2],"1.7 fold enrichment (6-mer frequency, TF over GST control)"
same,binding signal,[3],"1.53 fold enrichment (6-mer frequency, TF over GST control)"
same,binding signal,[4],"1.8 fold enrichment (6-mer frequency, TF over GST control)"
same,binding signal,[5],"1.69 fold enrichment (6-mer frequency, TF over GST control)"
same,binding signal,[6],"1.66 fold enrichment (6-mer frequency, TF over GST control)"
same,binding signal,[7],"1.95 fold enrichment (6-mer frequency, TF over GST control)"
same,binding signal,[8],"1.67 fold enrichment (6-mer frequency, TF over GST control)"
same,binding signal,[9],"1.74 fold enrichment (6-mer frequency, TF over GST control)"
same,binding signal,[10],"1.68 fold enrichment (6-mer frequency, TF over GST control)"
same,binding signal,[11],"1.67 fold enrichment (6-mer frequency, TF over GST control)"
same,binding signal,[12],"1.11 fold enrichment (6-mer frequency, TF over GST control)"
same,binding signal,[13],"1.71 fold enrichment (6-mer frequency, TF over GST control)"
same,binding signal,[14],"1.55 fold enrichment (6-mer frequency, TF over GST control)"
same,binding signal,[15],"1.49 fold enrichment (6-mer frequency, TF over GST control)"
same,binding signal,[16],"1.58 fold enrichment (6-mer frequency, TF over GST control)"
same,binding signal,[17],"1.66 fold enrichment (6-mer frequency, TF over GST control)"
same,binding signal,[18],"1.16 fold enrichment (6-mer frequency, TF over GST control)"
same,binding signal,[19],"1.77 fold enrichment (6-mer frequency, TF over GST control)"
